This is a sample that favours compounds with a hit; in the whole collection about 4% have one here.
Mdm2 MdmX PPI: inhibitors of human Mdm2/MdmX interaction | inhibition, % at 8 µM | 3% of 330,000 active | O15151+Q00987 | SaOS-2 split-luciferase Mdm2/MdmX complementation, luminescence;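 active means inhibition of at least 50% at 8 µM in the primary screen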
PAX8 inh HTS: lowers PAX8-driven luciferase in RMG-I cells; RMG-I TPO-luciferase reporter, SteadyGlo, 24 h; inhibition, % at 12.6 µM; 1.2% of 360,000 active; AID 652154;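 active means mean replicate inhibition at least 60% with every replicate also reaching 60%; inconclusive means only one of the two criteria is met; inactive means mean below 60% and not all replicates reaching 60%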;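 further: luciferase light reporting Pax8 driven TPO promoter activity; plate controls were median of neutral control wells for no effect and mitoxantrone controls for full effect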
Gli-Sufu antag: Gli-Sufu pathway antagonism | Sufu-KO-LIGHT fibroblasts, Gli luciferase reporter luminescence | inhibition, % at 5 µM | 0.74% of 340,000 active;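 active means inhibition above about 55%, limit read from the data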;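 further: 0% = DMSO-treated cells and 100% = wells with medium but no cells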
CSC inhib: blocks cancer stem cells; cancer stem cell-like cells viability, luminescence; inhibition, % at 7.5 µM; 1.1% of 300,000 active; AID 2717; in the data active means inhibition above about 75%; inconclusive means no clear call, values can overlap the other calls; tested in HMLE shEcad cells
Shn3 3UTR inh: reduces Shn3 3'UTR luciferase signal in osteoblasts. inhibition, % at 12.5 µM. 0.52% of 360,000 active. Clone20 osteoblast Shn3 3'UTR firefly luciferase, 24 h. AID 588674;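 active means mean inhibition of at least 75% with every replicate also reaching 75%; inconclusive means mean inhibition at least 75% but some replicate below; inactive means mean inhibition below 75%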;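 further: 0% = median of neutral control wells and 100% = pilot-screen positive control compound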
Beta apoptosis: blocks beta cell apoptosis. protection from apoptosis, % (no concentration beside the values). 0.8% of 300,000 active. INS-1E cytokine-induced death, ATP luminescence, 48 h; percent of positive-control rescue, neutral wells zero. AID 435005;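 active means Every replicate reaches about 75%, or at least half do and their mean reaches it too, limit read from the data; inconclusive means At least half of replicates reach the limit but their mean does not; inactive means Under half of replicates reach the limit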;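 further: 0% = cytokine-treated negative control wells and 100% = positive control rescue; higher means more ATP so stronger rescue from cytokine killing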
An asterisk follows results filed as active; ? = inconclusive; · = no result shown.

SMILES	Mdm2 MdmX PPI	PAX8 inh HTS	Gli-Sufu antag	CSC inhib	Shn3 3UTR inh	Beta apoptosis
CN(/N=C/c1cc(Br)cc(Br)c1O)c1cccc(C(F)(F)F)n1	50	16	2	103*	9	?
OCCCCC#Cc1c(-c2ccsc2)sc2ccccc12	14	3	3	99*	-18	-3
c1cncc(-c2ccc3ncnc(NCc4cccs4)c3c2)c1	17	11	-18	·	15	-1
COc1cc(OC)cc(-c2nnc(NC(=O)CCS(=O)(=O)c3ccccc3)o2)c1	43	14	-2	13	-2	·
C[C@@H]1CN([C@@H](C)CO)C(=O)c2cc(NS(=O)(=O)c3cn(C)cn3)ccc2O[C@H]1CN(C)Cc1ccc(Cl)c(Cl)c1	·	7	·	·	·	·
COc1ccc(OC)c(/C=C2\S/C(=N/NC(=O)c3ccc4ccccc4c3)NC2=O)c1	·	0	5	106*	2	0
CCOc1ccc(OCCCC(=O)NNC(=O)c2ccncc2)cc1	23	-14	-14	-9	-15	·
Cc1ccc(C(=O)CSc2nc(-c3ccccc3)ccc2C#N)cc1	7	18	-11	84*	16	-6
CN(C)/N=C/c1ccc(Sc2ccc([N+](=O)[O-])cc2[N+](=O)[O-])o1	8	6	10	?	12	-10
O=C1c2ccccc2C(=O)C12OC(c1ccccc1)C1(C(=O)c3ccccc3C1=O)C2c1ccc([N+](=O)[O-])cc1 (stereo not given)	14	-10	-10	15	-2	6
Cc1cccc(-c2noc(CN(C(=O)C(c3ccccc3)c3ccccc3)C(C)C)n2)c1	29	-8	-2	24	84*	6
CCOc1ccc(NC(=O)c2ccccn2)cc1	28	65*	-48	11	48	17
CCNC(=O)[C@H]1[C@H](CO)[C@H]2Cn3c(ccc(C4=CCCCC4)c3=O)[C@@H]1N2Cc1ccncc1	·	-28	·	·	·	·
N#CC1(NC(=O)COC(=O)c2cc(O)c3ccccc3c2O)CCCCC1	30	·	15	89*	-10	-2
COc1ccc(OC)c(-c2c3cc(O)c(=O)cc-3oc3cc(O)c(O)cc23)c1	·	·	8	95*	0	1
O=S(=O)(N[C@@H]1CCCN(Cc2ccc(OCCO)cc2)C1)c1cc(C(F)(F)F)ccc1Cl	·	-28	·	·	·	·
O=C1CCc2cccc(O)c2N1	·	5	-25	·	94*	·
C[C@H]1CCCCO[C@H](CN(C)C(=O)Cc2ccccc2)[C@@H](C)CN([C@@H](C)CO)C(=O)c2cc(NC(=O)Nc3ccc4c(c3)OCO4)ccc2O1	·	-4	·	·	·	·
C[C@@H]1CCCCO[C@H](CN(C)S(=O)(=O)c2ccc(Cl)cc2)[C@H](C)CN([C@H](C)CO)C(=O)c2cc(NC(=O)Cc3ccccc3)ccc2O1	·	33	·	·	·	·
CCC(Sc1nc(C)cc(C)n1)C(=O)Nc1cc(C)on1 (stereo not given)	11	8	0	3	5	2
CN(C)c1ccc(C(C#N)c2ccc(Cl)cc2)nn1 (stereo not given)	-9	-4	14	-4	11	-4
CCCNC(=O)COc1nc2ccccc2nc1N1CCOCC1	-26	103*	-1	·	-7	1
CCCNC(=O)N1C[C@@H](O)COC[C@H]2O[C@@H](CC(=O)NCc3ccncn3)CC[C@@H]21	·	-16	·	·	·	·
Cc1cccc(/C=N/NC(=O)c2ccc3c(c2)OCCO3)c1O	15	38	·	-20	80	94*
COc1ccc(CNCCNC(=O)c2nonc2N)cc1OC	-21	·	-6	-14	31	1
SMILES	Mdm2 MdmX PPI	PAX8 inh HTS	Gli-Sufu antag	CSC inhib	Shn3 3UTR inh	Beta apoptosis
CN1C(=O)c2cc(NC(=O)Nc3ccc(F)cc3)ccc2OC[C@H]2O[C@@H](CC(=O)NC3CCC3)CC[C@H]21	·	62*	·	·	·	·
COc1ccc2c(C#CCCO)c(-c3ccc(S(C)(=O)=O)cc3)sc2c1	42	37	4	53	-9	-3
S=C(SSC(=S)N1CCOCC1)N1CCOCC1	·	23	·	·	90*	·
Nc1c(C(=O)Nc2cccc(C(=O)O)c2)sc2nc3c(cc12)CCCC3	-2	85*	-115	·	32	-6
Cc1cccc(NC(=O)C2CCN(S(=O)(=O)c3ccc4c(c3)NC(=O)CO4)CC2)c1	34	-13	2	7	-12	1
CCCn1c(SCC#N)nc2c(c1=O)C1(CCCC1)Cc1ccccc1-2	-19	6	0	127*	-37	9
